What all share (assay): NCI-60 one-dose screen, 48 h (100 = growth as untreated, 0 = no growth, -100 = all killed)
The subject of one assay is HCT-15 colon. To be noted: 10 µM unless noted.
In the next assay the test system is HT29 colon. To be noted: 10 µM unless noted.
The next assay deals with SNB-19 CNS. To be noted: 10 µM unless noted.
The subject of another assay is U251 CNS. To be noted: 10 µM unless noted.
Another assay relates to PC-3 prostate. To be noted: 10 µM unless noted.
Another assay deals with UACC-62 melanoma. The note with it: 10 µM unless noted.
The subject of a further assay is LOX IMVI melanoma. The note with it: 10 µM unless noted.
The next assay deals with SK-MEL-28 melanoma. The note with it: 10 µM unless noted.
A further assay relates to SK-MEL-5 melanoma. The note with it: 10 µM unless noted.
The next assay has as its system SNB-75 CNS. To be noted: 10 µM.

This is part of a sample that, as a whole, favours compounds with a hit. Of some 83,000 tested, about 20% had one in any assay.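 Single-concentration screen, 48 h exposure, 96-well plates. Endpoint: percent growth. Below 10 = active.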 A number with no mark means an inactive call. Activity calls are given as the source filed them.

`C=C1CCC2C(C)(CO)C(O)CCC2(C)C1C/C=C1/C(=O)OCC1Oc1ccccc1C` (stereo not given): the growth with HCT-15 colon is 55.9%; with HT29 colon, 42.8%; with SNB-19 CNS it was 83.4%; in the assay on U251 CNS, 88.4%; in the assay on PC-3 prostate it was 86.3%; with UACC-62 melanoma, 77.3%. The growth was 2.56% (active) in the assay with LOX IMVI melanoma and 98% with SK-MEL-28 melanoma.
For `CCN1C(=O)N(CC)C2C1NN=c1s/c(=C\c3cccnc3)c(=O)n12` (stereo not given), the growth is 18.9% in the assay with HCT-15 colon; 8.17% (active) with HT29 colon; 29.2% in the assay with SNB-19 CNS; 19.1% in the assay on U251 CNS; 21.3% in the assay on PC-3 prostate; 30.7% in the assay on UACC-62 melanoma. Also, the results for the growth in the assay with LOX IMVI melanoma and in the assay on SK-MEL-28 melanoma were 46% and 51.8%, respectively.
Turning to `COc1cc(-c2nc(-c3nc4ccc(Cl)cc4[nH]3)cc3c2[nH]c2ccccc23)cc(OC)c1OC`, the growth is 72.8% with HCT-15 colon; 75% in the assay with HT29 colon; 79.9% in the assay with SNB-19 CNS; 80.1% with U251 CNS; 53.2% with PC-3 prostate; 33.6% with UACC-62 melanoma. The growth with LOX IMVI melanoma is 67.8%; with SK-MEL-28 melanoma, 99.8%.
As to `Nc1cccc(-c2nc3sccn3c2-c2ccnc(NCCCNS(=O)(=O)c3cccc4ccccc34)n2)c1`, the growth in the assay on HCT-15 colon was 25.4%; with HT29 colon it was 20.6%; with U251 CNS, 49.3%; with PC-3 prostate it was 31.2%; in the assay on SK-MEL-5 melanoma it was 4.1% (active); in the assay with UACC-62 melanoma, 22.2%. The growth in the assay with LOX IMVI melanoma is 9.92% (active); in the assay with SK-MEL-28 melanoma, 64.5%.
For the compound `O=S(=O)(CC(O)(c1ccccc1)c1ccccc1)CC(O)(c1ccccc1)c1ccccc1`, the growth with HCT-15 colon is 96.4%; in the assay on SNB-75 CNS, 58.4%; in the assay with SNB-19 CNS, 83.2%; with U251 CNS, 70.7%; in the assay with PC-3 prostate, 80.4%; in the assay on SK-MEL-5 melanoma, 88.6%. Further, the growth was 93.7% in the assay with UACC-62 melanoma, 76% with LOX IMVI melanoma and 86% in the assay with SK-MEL-28 melanoma.
Regarding `O=c1[nH]c(-c2ccccc2)nc(CN2CCCCC2)c1O`, the growth was 113% in the assay with HCT-15 colon; 96.3% in the assay on SNB-75 CNS; 97.3% in the assay with SNB-19 CNS; 103% in the assay with U251 CNS; 105% in the assay with PC-3 prostate; 111% in the assay on SK-MEL-5 melanoma. Further, the growth was 98.6% in the assay with UACC-62 melanoma, 97.4% in the assay on LOX IMVI melanoma and 111% in the assay on SK-MEL-28 melanoma.
`COC(=O)c1cc2cc(-c3ccc(OC)cc3)cnc2[nH]1`: the growth is 11% in the assay with HCT-15 colon; 62.5% in the assay with SNB-75 CNS; 42.4% in the assay on SNB-19 CNS; 12.6% in the assay on U251 CNS; 7.32% (active) in the assay with PC-3 prostate; 30.9% in the assay with SK-MEL-5 melanoma. Further, the growth is 23.8% with UACC-62 melanoma, 25.2% in the assay with LOX IMVI melanoma and 56.1% in the assay with SK-MEL-28 melanoma.
For `COc1cc(C2CC(c3ccc4c(c3)OCO4)=NN2C=O)cc(OC)c1OC` (stereo not given), the growth in the assay with HCT-15 colon is 33.5%; in the assay on SNB-75 CNS, -13.5% (active); in the assay with SNB-19 CNS, 42.8%; in the assay with U251 CNS, 32%; with PC-3 prostate it was 47.9%; in the assay on SK-MEL-5 melanoma, 17.2%. The growth in the assay with UACC-62 melanoma was 40.9%; with LOX IMVI melanoma, 34.5%; in the assay on SK-MEL-28 melanoma, 50.6%.
Consider `CC(C)(C)n1cc(-c2ccnc(NCCCNS(=O)(=O)c3cccc(F)c3)c2)c(-c2cccc(O)c2)n1`, for which the growth in the assay with HCT-15 colon was -7.15% (active); with HT29 colon, 12.6%; in the assay on U251 CNS, 49.9%; in the assay on PC-3 prostate, 32.9%; with SK-MEL-5 melanoma, 26.1%; with UACC-62 melanoma, 64.5%. Moreover, the growth in the assay on LOX IMVI melanoma is -71.1% (active); in the assay with SK-MEL-28 melanoma, 47.2%.
Turning to `O=C1Nc2ccc3c(c2/C1=C\c1cc2c(cc1Br)OCO2)OCO3`, the growth in the assay with HCT-15 colon was 22.9%; with SNB-75 CNS it was -37.7% (active); in the assay with SNB-19 CNS, 42%; with U251 CNS, 13.4%; in the assay on PC-3 prostate, 16.6%; in the assay on SK-MEL-5 melanoma, -19.9% (active). Further, the growth in the assay with UACC-62 melanoma is 43.9%; in the assay on LOX IMVI melanoma, -29.5% (active); in the assay with SK-MEL-28 melanoma, 19.4%.
On to `NNc1cccc(/C=C/c2ccccc2)cc1=O`, for which the growth in the assay on HCT-15 colon is 33%; in the assay with SNB-75 CNS it was 81.3%; with SNB-19 CNS, 67.7%; in the assay on U251 CNS it was 48.5%; with PC-3 prostate it was 61.3%; with SK-MEL-5 melanoma, 62.6%. Moreover, the growth was 54.5% in the assay with UACC-62 melanoma, 33.4% in the assay with LOX IMVI melanoma and 81.9% with SK-MEL-28 melanoma.
In the case of `CC(=O)Nc1ccc(S(=O)(=O)n2ccc(-c3ccc4c(c3)CCC(C)(C)O4)n2)cc1`, the growth with HCT-15 colon is 59.3%; in the assay with SNB-75 CNS, 81.4%; in the assay with SNB-19 CNS, 73.3%; in the assay with U251 CNS, 66%; with PC-3 prostate it was 44.4%; in the assay on SK-MEL-5 melanoma it was 26.3%. Besides, the values for the growth in the assay with UACC-62 melanoma, in the assay with LOX IMVI melanoma and with SK-MEL-28 melanoma were 62.4%, 64.1% and 93.1%, respectively.
For the compound `CC(C)OC(=O)N1CCOCC1`, the growth with HCT-15 colon was 101%; in the assay on SNB-75 CNS, 86%; in the assay on SNB-19 CNS, 98.5%; with U251 CNS, 101%; with PC-3 prostate, 86.9%; with SK-MEL-5 melanoma it was 106%. For the same compound, the growth in the assay with UACC-62 melanoma was 98.6%; in the assay on LOX IMVI melanoma, 102%; in the assay on SK-MEL-28 melanoma it was 101%.
As to `COc1ccc(C(=O)N2NC(=O)/C(=C/c3cn(-c4ccccc4)nc3-c3ccccc3)N=C2c2ccccc2)cc1`, the growth in the assay with HCT-15 colon was 98.2%; in the assay with HT29 colon it was 99%; in the assay on U251 CNS, 91.2%; in the assay with PC-3 prostate, 95.3%; with SK-MEL-5 melanoma, 105%; in the assay with UACC-62 melanoma, 93%. The growth is 99.2% in the assay with LOX IMVI melanoma and 105% with SK-MEL-28 melanoma.

The record behind these values is PubChem BioAssay (NCI).
